# Data from the supplement of paper PMC4466140.
# What was measured:
# Test in all cases: SPOT peptide array binding signal intensity (averaged, normalized) (arbitrary units (background-subtracted, floor 0; scale differs between SH3 domains)); higher = stronger binding of the SH3 domain to the peptide
# AgAbp1 = target: AgAbp1
# Procedure, shortened: (§1)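 Spot intensities were captured after detection with anti-GST antibody, an HRP-linked anti-mouse secondary and luminol, and quantified with Genespotter. The probes were GST-fused SH3 domains from four yeast species, produced in E. coli BL21(DE3), purified on glutathione Sepharose and incubated at 10 μg/ml overnight at 4°C on cellulose-bound synthetic 15-mer peptides with cysteines replaced by serines. Binding signal is the normalized, background-subtracted spot intensity averaged over replicates, and its arbitrary units differ between domains.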
# AgBbc1 = target: AgBbc1
# Procedure, shortened: as §1
# AgBem1-D1 = target: AgBem1-D1
# Procedure, shortened: as §1
# AgBzz1-D1 = target: AgBzz1-D1
# Procedure, shortened: as §1
# AgBzz1-D2 = target: AgBzz1-D2
# Procedure, shortened: as §1
# AgCyk3 = target: AgCyk3
# Procedure, shortened: as §1
# AgFus1 = target: AgFus1
# Procedure, shortened: as §1
# AgHof1 = target: AgHof1
# Procedure, shortened: as §1
# AgHse1 = target: AgHse1
# Procedure, shortened: as §1
# AgLsb1 = target: AgLsb1
# Procedure, shortened: as §1
# AgLsb4 = target: AgLsb4
# Procedure, shortened: as §1
# AgMyo5 = target: AgMyo5
# Procedure, shortened: as §1
# AgNbp2 = target: AgNbp2
# Procedure, shortened: as §1
# AgRvs167 = target: AgRvs167
# Procedure, shortened: as §1
# AgSho1 = target: AgSho1
# Procedure, shortened: as §1
# AgSla1-D1-D2 = target: AgSla1-D1-D2
# Procedure, shortened: as §1
# AgSla1-D3 = target: AgSla1-D3
# Procedure, shortened: as §1
# CaAbp1-D1 = target: CaAbp1-D1
# Procedure, shortened: as §1
# CaAbp1-D2 = target: CaAbp1-D2
# Procedure, shortened: as §1
# CaBbc1 = target: CaBbc1
# Procedure, shortened: as §1
# CaBem1-D1 = target: CaBem1-D1
# Procedure, shortened: as §1
# CaBzz1-D1 = target: CaBzz1-D1
# Procedure, shortened: as §1
# CaBzz1-D2 = target: CaBzz1-D2
# Procedure, shortened: as §1
# CaCyk3 = target: CaCyk3
# Procedure, shortened: as §1
# CaFus1 = target: CaFus1
# Procedure, shortened: as §1
# CaHof1 = target: CaHof1
# Procedure, shortened: as §1
# CaHse1 = target: CaHse1
# Procedure, shortened: as §1
# CaLsb1 = target: CaLsb1
# Procedure, shortened: as §1
# CaLsb4 = target: CaLsb4
# Procedure, shortened: as §1
# CaMyo5 = target: CaMyo5
# Procedure, shortened: as §1
# CaNbp2 = target: CaNbp2
# Procedure, shortened: as §1
# CaRvs167 = target: CaRvs167
# Procedure, shortened: as §1
# CaRvs167-3 = target: CaRvs167-3
# Procedure, shortened: as §1
# CaSho1 = target: CaSho1
# Procedure, shortened: as §1
# CaSla1-D1-D2 = target: CaSla1-D1-D2
# Procedure, shortened: as §1
# CaSla1-D3 = target: CaSla1-D3
# Procedure, shortened: as §1
# ScAbp1 = target: ScAbp1
# Procedure, shortened: as §1
# ScBbc1 = target: ScBbc1
# Procedure, shortened: as §1
# ScBem1-D1 = target: ScBem1-D1
# Procedure, shortened: as §1
# ScBzz1-D1 = target: ScBzz1-D1
# Procedure, shortened: as §1
# ScBzz1-D2 = target: ScBzz1-D2
# Procedure, shortened: as §1
# ScCyk3 = target: ScCyk3
# Procedure, shortened: as §1
# ScFus1 = target: ScFus1
# Procedure, shortened: as §1
# ScHof1 = target: ScHof1
# Procedure, shortened: as §1
# ScHse1 = target: ScHse1
# Procedure, shortened: as §1
# ScLsb1 = target: ScLsb1
# Procedure, shortened: as §1
# ScLsb2 = target: ScLsb2
# Procedure, shortened: as §1
# ScLsb3 = target: ScLsb3
# Procedure, shortened: as §1
# ScLsb4 = target: ScLsb4
# Procedure, shortened: as §1
# ScMyo3 = target: ScMyo3
# Procedure, shortened: as §1
# ScMyo5 = target: ScMyo5
# Procedure, shortened: as §1
# ScNbp2 = target: ScNbp2
# Procedure, shortened: as §1
# ScPex13 = target: ScPex13
# Procedure, shortened: as §1
# ScRvs167 = target: ScRvs167
# Procedure, shortened: as §1
# ScSho1 = target: ScSho1
# Procedure, shortened: as §1
# ScSla1-D1-D2 = target: ScSla1-D1-D2
# Procedure, shortened: as §1
# ScSla1-D3 = target: ScSla1-D3
# Procedure, shortened: as §1
# SpAbp1-D1 = target: SpAbp1-D1
# Procedure, shortened: as §1
# SpBbc1 = target: SpBbc1
# Procedure, shortened: as §1
# SpBzz1-D1 = target: SpBzz1-D1
# Procedure, shortened: as §1
# SpBzz1-D2 = target: SpBzz1-D2
# Procedure, shortened: as §1
# SpCyk3 = target: SpCyk3
# Procedure, shortened: as §1
# SpHof1 = target: SpHof1
# Procedure, shortened: as §1
# SpHof1-2 = target: SpHof1-2
# Procedure, shortened: as §1
# SpHof1-3 = target: SpHof1-3
# Procedure, shortened: as §1
# SpHse1 = target: SpHse1
# Procedure, shortened: as §1
# SpLsb1 = target: SpLsb1
# Procedure, shortened: as §1
# SpLsb4 = target: SpLsb4
# Procedure, shortened: as §1
# SpMyo1 = target: SpMyo1
# Procedure, shortened: as §1
# SpNbp2 = target: SpNbp2
# Procedure, shortened: as §1
# SpPex13 = target: SpPex13
# Procedure, shortened: as §1
# SpRvs167 = target: SpRvs167
# Procedure, shortened: as §1
# SpSla1-D1-D2 = target: SpSla1-D1-D2
# Procedure, shortened: as §1
# SpSla1-D3 = target: SpSla1-D3
# Procedure, shortened: as §1
binder,measurement,setting,value
VLRFLGFPLPIFEKG,SPOT peptide array binding signal intensity,AgAbp1,2
same,SPOT peptide array binding signal intensity,AgBbc1,≤ 0
same,SPOT peptide array binding signal intensity,AgBem1-D1,24.5
same,SPOT peptide array binding signal intensity,AgBzz1-D1,15
same,SPOT peptide array binding signal intensity,AgBzz1-D2,≤ 0
same,SPOT peptide array binding signal intensity,AgCyk3,≤ 0
same,SPOT peptide array binding signal intensity,AgFus1,393
same,SPOT peptide array binding signal intensity,AgHof1,9
same,SPOT peptide array binding signal intensity,AgHse1,845
same,SPOT peptide array binding signal intensity,AgLsb1,7.75
same,SPOT peptide array binding signal intensity,AgLsb4,36
same,SPOT peptide array binding signal intensity,AgMyo5,0.5
same,SPOT peptide array binding signal intensity,AgNbp2,≤ 0
same,SPOT peptide array binding signal intensity,AgRvs167,1.67
same,SPOT peptide array binding signal intensity,AgSho1,31
same,SPOT peptide array binding signal intensity,AgSla1-D1-D2,3
same,SPOT peptide array binding signal intensity,AgSla1-D3,2
same,SPOT peptide array binding signal intensity,CaAbp1-D1,4
same,SPOT peptide array binding signal intensity,CaAbp1-D2,3.5
same,SPOT peptide array binding signal intensity,CaBbc1,≤ 0
same,SPOT peptide array binding signal intensity,CaBem1-D1,≤ 0
same,SPOT peptide array binding signal intensity,CaBzz1-D1,≤ 0
same,SPOT peptide array binding signal intensity,CaBzz1-D2,0.25
same,SPOT peptide array binding signal intensity,CaCyk3,≤ 0
same,SPOT peptide array binding signal intensity,CaFus1,3750
same,SPOT peptide array binding signal intensity,CaHof1,≤ 0
same,SPOT peptide array binding signal intensity,CaHse1,35.8
same,SPOT peptide array binding signal intensity,CaLsb1,1
same,SPOT peptide array binding signal intensity,CaLsb4,≤ 0
same,SPOT peptide array binding signal intensity,CaMyo5,≤ 0
same,SPOT peptide array binding signal intensity,CaNbp2,129
same,SPOT peptide array binding signal intensity,CaRvs167,8.5
same,SPOT peptide array binding signal intensity,CaRvs167-3,22.2
same,SPOT peptide array binding signal intensity,CaSho1,496
same,SPOT peptide array binding signal intensity,CaSla1-D1-D2,4
same,SPOT peptide array binding signal intensity,CaSla1-D3,4
same,SPOT peptide array binding signal intensity,ScAbp1,1.5
same,SPOT peptide array binding signal intensity,ScBbc1,1.5
same,SPOT peptide array binding signal intensity,ScBem1-D1,11.5
same,SPOT peptide array binding signal intensity,ScBzz1-D1,24
same,SPOT peptide array binding signal intensity,ScBzz1-D2,14
same,SPOT peptide array binding signal intensity,ScCyk3,80.5
same,SPOT peptide array binding signal intensity,ScFus1,404
same,SPOT peptide array binding signal intensity,ScHof1,≤ 0
same,SPOT peptide array binding signal intensity,ScHse1,2000
same,SPOT peptide array binding signal intensity,ScLsb1,≤ 0
same,SPOT peptide array binding signal intensity,ScLsb2,≤ 0
same,SPOT peptide array binding signal intensity,ScLsb3,≤ 0
same,SPOT peptide array binding signal intensity,ScLsb4,≤ 0
same,SPOT peptide array binding signal intensity,ScMyo3,0.5
same,SPOT peptide array binding signal intensity,ScMyo5,≤ 0
same,SPOT peptide array binding signal intensity,ScNbp2,19
same,SPOT peptide array binding signal intensity,ScPex13,≤ 0
same,SPOT peptide array binding signal intensity,ScRvs167,≤ 0
same,SPOT peptide array binding signal intensity,ScSho1,662
same,SPOT peptide array binding signal intensity,ScSla1-D1-D2,3
same,SPOT peptide array binding signal intensity,ScSla1-D3,≤ 0
same,SPOT peptide array binding signal intensity,SpAbp1-D1,1
same,SPOT peptide array binding signal intensity,SpBbc1,≤ 0
same,SPOT peptide array binding signal intensity,SpBzz1-D1,3.5
ILARAILTIPRVLDK,SPOT peptide array binding signal intensity,CaNbp2,290
same,SPOT peptide array binding signal intensity,CaRvs167,99.3
same,SPOT peptide array binding signal intensity,CaRvs167-3,854
same,SPOT peptide array binding signal intensity,CaSho1,1420
same,SPOT peptide array binding signal intensity,CaSla1-D1-D2,15
same,SPOT peptide array binding signal intensity,CaSla1-D3,118
same,SPOT peptide array binding signal intensity,ScAbp1,6
same,SPOT peptide array binding signal intensity,ScBbc1,3.5
same,SPOT peptide array binding signal intensity,ScBem1-D1,8
same,SPOT peptide array binding signal intensity,ScBzz1-D1,41.5
same,SPOT peptide array binding signal intensity,ScBzz1-D2,299
same,SPOT peptide array binding signal intensity,ScCyk3,70
same,SPOT peptide array binding signal intensity,ScFus1,1530
same,SPOT peptide array binding signal intensity,ScHof1,0.5
same,SPOT peptide array binding signal intensity,ScHse1,1470
same,SPOT peptide array binding signal intensity,ScLsb1,11.5
same,SPOT peptide array binding signal intensity,ScLsb2,55
same,SPOT peptide array binding signal intensity,ScLsb3,117
same,SPOT peptide array binding signal intensity,ScLsb4,5
same,SPOT peptide array binding signal intensity,ScMyo3,≤ 0
same,SPOT peptide array binding signal intensity,ScMyo5,≤ 0
same,SPOT peptide array binding signal intensity,ScNbp2,305
same,SPOT peptide array binding signal intensity,ScPex13,59.2
same,SPOT peptide array binding signal intensity,ScRvs167,4.83
same,SPOT peptide array binding signal intensity,ScSho1,1560
same,SPOT peptide array binding signal intensity,ScSla1-D1-D2,145
same,SPOT peptide array binding signal intensity,ScSla1-D3,18
same,SPOT peptide array binding signal intensity,SpAbp1-D1,7.5
same,SPOT peptide array binding signal intensity,SpBbc1,56.5
same,SPOT peptide array binding signal intensity,SpBzz1-D1,553
same,SPOT peptide array binding signal intensity,SpBzz1-D2,1.5
same,SPOT peptide array binding signal intensity,SpCyk3,8.5
same,SPOT peptide array binding signal intensity,SpHof1,82.2
same,SPOT peptide array binding signal intensity,SpHof1-2,8.5
same,SPOT peptide array binding signal intensity,SpHof1-3,158
same,SPOT peptide array binding signal intensity,SpHse1,613
same,SPOT peptide array binding signal intensity,SpLsb1,2.25
same,SPOT peptide array binding signal intensity,SpLsb4,42
same,SPOT peptide array binding signal intensity,SpMyo1,1.5
same,SPOT peptide array binding signal intensity,SpNbp2,207
same,SPOT peptide array binding signal intensity,SpPex13,131
same,SPOT peptide array binding signal intensity,SpRvs167,39.2
same,SPOT peptide array binding signal intensity,SpSla1-D1-D2,≤ 0
same,SPOT peptide array binding signal intensity,SpSla1-D3,10
